High-throughput results: PubChem, National Center for Advancing Translational Sciences (NCATS)
LASV entry inh = blocks Lassa virus binding to or entry into cells; Lassa virus pseudotype entry inhibition, cell reporter; Potency, µM (titrated, usually from 37.9 µM), for inactives: at the highest dose activity change, negative = inhibition, actives largely listed as inhibitors; 1.2% of 300,000 active; calls by dose curve; tested in HEK293 cells; further: potency means the concentration at half of the fitted maximal effect; nearly all actives have a fitted effect of over 50% in size
HCMV inh = blocks human cytomegalovirus replication; HFF cells, HCMV-luciferase reporter, 72 h; hits give low values; activity change, negative = inhibition, % at 57.5 µM; 4.5% of 410,000 active; AID 1259415; in the data active means activity change below about -60%; inconclusive means no clear call, values can overlap the other calls; inactive means above about -39%
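Steps: HFFs plated, 16 h 37C; compounds added; HCMV-luciferase added to MOI 1 PFU/cell; 72 h 37C; OneGlo reagent, 5 min room temperature; luminescence read, normalized to controls.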
MARV entry inh = Marburg virus entry inhibition | Marburg virus pseudotyped entry inhibition, cell reporter | Potency, µM (titrated, usually from 37.8 µM), inactives show top-dose activity change, negative = inhibition, usual class: inhibitors | 1.8% of 300,000 active; calls by dose curve; tested in HEK293 cells; further: potency means the concentration at half of the fitted maximal effect
HCV inhibitor = inhibitors of hepatitis C virus infection | 3.4% of 340,000 active | Huh7.5.1 HCVcc-Cre infection, luciferase reporter, 44 h | Potency, µM (highest dose often 41.8 µM), for the others: top-dose activity change, negative = inhibition, most hits filed as inhibitors; active means well fitted inhibition curve with a large enough effect; inconclusive means small, poorly fitted or top-dose-only effect, or another doubt; inactive means no such curve, though single readings can be large or run the other way; further: potency means the concentration at half of the fitted maximal effect
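Seed cells (1,000/well) for 4 h; treat with compound and infect with HCVcc-Cre, moi about 0.5. Incubate 44 h, then detect luciferase activity.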
FMDV antiviral = antivirals against foot and mouth disease virus | FMDV antiviral cell-based qHTS | 1.2% of 410,000 active | Potency, µM (doses to about 57.9 µM), inactives show at the highest dose activity change, negative = inhibition, most hits filed as inhibitors; calls by dose curve; tested in HEK293T cells; further: read-out not given here; potency means the concentration at half of the fitted maximal effect; nearly all actives have a fitted effect of over 45% in size
Starred values were filed as active, the others as inactive; ? = inconclusive; · = no result given; + = active, no number; [ ] = dose if it differs, or a comment. Rows were chosen to be rich in hits. Some 7.9% of all compounds tested hit in one or more screens of this group. On the % scale 0 is the no-effect control and ±100 the full control effect.

SMILES	LASV entry inh	HCMV inh	MARV entry inh	HCV inhibitor	FMDV antiviral
COc1ccc(C2=C/C(=C\c3cccc(OC(C)=O)c3)C(=O)O2)cc1	7%	-65*	-1%	4%	4%
CC1=C(C(=O)Nc2cccc(C(=O)N3CCC(C(N)=O)CC3)c2)SCCO1	·	0	·	14%	-9%
CC1CCC/C(=C\c2ccc(O)cc2)C1=O (stereo not drawn)	·	-35	·	8%	81%
Cc1nc2cc(C(=O)O)ccc2n1-c1ccc(C(C)C)cc1	0%[46.1 µM]	14	-1%[46.1 µM]	·	66%
O=C1Nc2ccccc2/C1=N/N=C/c1ccc(-c2ccc([N+](=O)[O-])cc2)o1	·	-83*	·	2%	0%
Cc1ccc(NC(=O)Cn2c(=O)n(Cc3ccco3)c(=O)c3sc4ccccc4c32)c(C)c1	5%[46.1 µM]	-2	-5%[46.1 µM]	·	-3%
O=C(Nc1sc2c(c1C(=O)O)CCC2)c1ccco1	8%	74	-16%	1%	26%
CN(/N=C/c1ccc(-c2ccc([N+](=O)[O-])cc2)o1)c1ccccc1	1%[46.1 µM]	-18	-4%[46.1 µM]	?	12%
CO[C@H]1[C@H](NC(=O)c2ccsc2)c2ccccc2C12CCN(Cc1cccn1-c1ccccn1)CC2	·	·	·	·	-16%
CCN(CC)c1ccc(-c2sc(Nc3ccccc3)n[n+]2-c2ccc(F)cc2)cc1	·	-4	·	-9%	?
Clc1cccc(Cl)c1CNc1ccc(N2CCCC2)cc1	4%	-77*	?	?	-9%
CC(C)(C)OC(=O)N1CCC(C(=O)Nc2cccc(C(=O)NCCCc3ccccc3)c2)CC1	-4%[46.1 µM]	-27	·	4µM*	?
Cc1ccc(C(C(=O)NC2CCCCC2)N(Cc2ccccc2)C(=O)Cc2c[nH]c3ccccc23)o1 (stereo not drawn)	?	-7	?	?	3%
CC(C)(C)C(=O)Nc1ccc(NC(=O)C(C)(C)C)cc1	·	-84*	·	17%	17%
Cc1ccc(CNC(=O)CN(c2ccc(C(C)C)cc2)S(=O)(=O)c2c(C)n[nH]c2C)cc1	?	-23	?	·	-23%
Cc1cccc2ccccc12	·	-8	·	·	·
C[C@]12CCC(=O)C[C@H]1CC[C@@H]1[C@@H]2CC[C@]2(C)[C@@H](O)CC[C@@H]12	·	·	·	7%	·
CCOC(=O)C1=C(N)n2c(s/c(=C/c3ccco3)c2=O)=C(C(=O)OCC)C1c1ccco1 (stereo not drawn)	·	·	-18%	·	·
Cc1ccccc1C(=O)NC(CC(C)C)C(=O)Nc1cccc(S(=O)(=O)N(C)C)c1 (stereo not drawn)	·	7	·	10%	16%
N#CC(c1ccc(Cl)nn1)c1ccccc1Cl (stereo not drawn)	3%	-63*	22%	9%	59%
CCOc1ccc(NC(=O)Nc2cccn(Cc3ccccc3)c2=O)cc1	?	-84*	-20%[46.1 µM]	10µM*	?
CCOC(=O)C1(Cc2cccc(OC)c2)CCN(Cc2cccc(OCC)c2O)CC1	-24%[46.1 µM]	?	7.1µM*	?	?
CCCCCC(=O)Nc1nc(C)c(-c2csc(Nc3cc(Cl)ccc3OC)n2)s1	·	-36	·	?	-17%
COCCn1c(SCC(=O)NC(=O)NC2CCCC2)nc2ccccc2c1=O	·	-38	·	-28%	?
CSc1nc2ccc(S(=O)(=O)N(C)C)cc2s1	2%	?	1%	13%	19%
SMILES	LASV entry inh	HCMV inh	MARV entry inh	HCV inhibitor	FMDV antiviral
Fc1cccc(Cc2c(-c3ccco3)nc3c4ccccc4ccn23)c1	·	308	·	·	39%
CCCc1nnc(NC(=O)CCC(=O)NC2CCCCCC2)s1	5%[46.1 µM]	-33	0%[46.1 µM]	12%	-8%
Oc1c(Br)cc(/C=N/NC(=S)NCc2ccco2)cc1Br	-11%[46.1 µM]	-28	-13%[46.1 µM]	12%	0%
CC1Cc2cc(S(=O)(=O)N3CCC(C(=O)NCc4ccco4)CC3)ccc2N1C(=O)C1CCC1 (stereo not drawn)	?	?	13µM*	?	-15%
Cc1ccccc1CN1CCN(c2ncc(C(=O)NCCN(C)C)s2)C1=O	·	-18	·	·	·
Cc1cc(C)cc(N(C(=O)c2snc(C(N)=O)c2N)C(C(=O)NCC2CCCO2)c2cccs2)c1 (stereo not drawn)	?	-93*	?	11µM*	-11%
COc1ccc(-c2nc(C(=O)NCCCN3CCOCC3)cc3c2[nH]c2ccccc23)cc1OC	·	3	·	13µM*	?
CCOC(=O)c1nc(NNC(=O)c2ccc([N+](=O)[O-])cc2)sc1C	?	-97*	8.9µM*	?	-2%
COc1cc(C(=O)NCCCNc2ccc([N+](=O)[O-])cc2)cc(OC)c1OC	1%	14	-11%	-19%	-22%
C=CCn1c(Sc2ncc([N+](=O)[O-])s2)n[nH]c1=O	?	-97*	?	6.3µM*	?
COc1cccc(CNC(=O)c2ccc(C)c(S(=O)(=O)N3CCOCC3)c2)c1	-5%	-35	23%	?	3%
Cc1ccc(N=C2N=C(N)c3ccccc32)cc1C	?	-63*	?	?	-6%
CCCC(=O)NC(c1ccc(Cl)cc1)c1ccc2cccnc2c1O (stereo not drawn)	4µM*	-100*	3.5µM*	1.8µM*	-9%
CC1(C(=O)Nc2cccc3cccnc23)CCN1Cc1ccccc1OC(F)F (stereo not drawn)	·	4	·	·	?
O=C(c1ccco1)N1CCN(S(=O)(=O)c2ccc(Oc3ccccc3)cc2)CC1	-21%	?	?	14µM*	?
CC[C@]12c3[nH]c4ccc(Cl)cc4c3CCN1C(=O)[C@@H](CC(=O)NC/C=C(\C)CCC=C(C)C)C[C@@H]2C(=O)N1CCN(C(=O)C2CC2)CC1	·	?	·	22µM*	?
COc1ccc(C2/C=C\CN(C(=O)CC(C)C)CC(=O)N2Cc2ccc(F)cc2)cc1 (stereo not drawn)	·	4	·	16%	21%
C[n+]1c2cc(N)ccc2cc2ccc(N)cc21	·	-99*	·	1.4µM*	?
C[n+]1c2cc(N)ccc2cc2ccc(N)cc21 (tested in a mixture with another compound)	·	·	·	·	-7%
O=C(NC1(Cc2ccccc2)CCN(CCCc2ccccc2)C1=O)c1ccccc1 (stereo not drawn)	·	-98*	·	?	1%
O=C(CN1CCN(c2ccc(F)cc2)CC1)c1ccc(O)cc1O	·	?	·	2%	-22%
CCOc1ccc(/C(O)=C2/C(=O)C(=O)N(c3nc(C)c(C)s3)C2c2ccco2)cc1 (stereo not drawn)	4%	-90*	-10%	-9%	-1%
Cc1cc(C(=O)N(Cc2cc3cc4c(cc3nc2N2CCOCC2)CCC4)CC2CCCO2)c(=O)[nH]c1C (stereo not drawn)	·	·	·	·	22%
Cc1ccc(/C=C/C(=O)c2ccccc2O)cc1	19%	9	?	14%	-18%
Cc1cc(C)nc(SCc2cn3ccccc3n2)n1	·	-60*	·	10%	15%
O=C(NCCCc1ccccc1)c1cccc(Br)c1	·	-9	·	?	39%
C=CCc1cccc(/C=N/NC(=O)CNc2ccccc2)c1O	?	-99*	?	?	14%
CCCCOc1ccccc1C1CC(=O)Nc2ccc3ccccc3c21 (stereo not drawn)	-23%[46.1 µM]	-92*	?	·	-21%
